Data taken from PubChem BioAssay.

What was measured:
[1] = test system: Human papillomavirus type 1a protein E7 (residues 44-93); assay: small molecules binding HPV E7 44-93 – biochemical, small-molecule microarray, residues 44-93, 635 nm fluorescence, primary screen (AID 1108); conditions: fluorescence 635 nm, higher = more signal;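 note: E7 fragment applied at 1 µg/mL in TBST for 1 h at 4 C; score combines spot fluorescence with its signal to noise ratio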
[2] = hepatitis C replication reporter changes, two-sided – Huh7 cells, luciferase reporter, HCV replication inhibitor project, primary screen (AID 1109); conditions: Huh7 HCV replicon luciferase reporter, 48 h; higher = more signal;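 note: huh7 hepatoma cells harbouring a luciferase neomycin HCV replicon reporter; luciferase luminescence as measure of HCV replicon replication; test concentration not given here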
[3] = biological target: Left-right determination factor 2 (Homo sapiens) (UniProt O00292); assay: small molecules binding LEFTY2 protein – biochemical, small-molecule microarray, 635 nm fluorescence scan, primary screen (AID 1110); conditions: higher = more signal
[4] = biological target: Calmodulin-1 (Homo sapiens) (UniProt P0DP23); assay: small molecules binding calmodulin-1 with EGTA – biochemical, small-molecule microarray, Cy5-labelled CALM1, profiling panel (AID 1111); conditions: Cy5-CALM1 binding fluorescence, higher = more signal;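 note: labelled calmodulin applied in Tris saline Tween buffer holding calcium plus EGTA and DTT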
[5] = biological target: Calmodulin-1 (Homo sapiens) (UniProt P0DP23); assay: small molecules binding Ca-loaded calmodulin-1 – biochemical, small-molecule microarray, Cy5-labelled CALM1, plus calcium, artefact control for SMM control-protein annotation, profiling panel (AID 1112); conditions: Cy5-CALM1 binding fluorescence, higher = more signal;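 note: score merges spot fluorescence with signal to noise from triplicate slides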
[6] = probe aWnt5a binding to arrayed compounds – biochemical, biotinylated probe, 635/667 nm fluorescence, primary screen (AID 1113); conditions: small-molecule microarray, higher = more signal;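 note: score merges 667 nm fluorescence intensity with signal-to-noise per printed feature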
[7] = probe aShh binding to arrayed compounds – biochemical, biotinylated probe, 635/667 nm fluorescence, primary screen (AID 1114); conditions: small-molecule microarray, higher = more signal;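 note: probe is biotin-labelled aShh protein from a stem cell growth factor screen; measures binding of labelled protein to compounds printed on the slide; score merges feature fluorescence at 667 nm with signal-to-noise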
[8] = probe aNog binding to arrayed compounds – biochemical, biotinylated probe, 635/667 nm fluorescence, primary screen (AID 1115); conditions: small-molecule microarray, higher = more signal;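 note: probe is biotinylated aNog protein used at 0.15 µg/mL for 1 h at 4 C; z-score combines 667 nm fluorescence of each spot with its signal to noise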
[9] = biological target: Torsin-1A-interacting protein 1 (Homo sapiens) (UniProt Q5JTV8); assay: compound microarray binding of lysate hLAP1 – cell lysate, small-molecule microarray, COS7 lysate, 635/667 nm fluorescence, primary screen (AID 1116); conditions: 635 nm fluorescence, higher = more signal
[10] = biological target: Alpha-bungarotoxin (Bungarus multicinctus) (UniProt P60615); assay: compounds binding labelled alpha-BTX control protein – biochemical, small-molecule microarray, Alexa647 label, 635/667 nm fluorescence, artefact control for SMM control protein annotation, profiling panel (AID 1117); conditions: alpha-BTX-A647 binding fluorescence, higher = more signal
Sequence of Alpha-bungarotoxin (Bungarus multicinctus) (P60615 whole entry, looked up): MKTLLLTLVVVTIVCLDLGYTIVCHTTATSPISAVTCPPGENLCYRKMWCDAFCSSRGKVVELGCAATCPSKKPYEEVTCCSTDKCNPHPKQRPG

Sequence of Left-right determination factor 2 (Homo sapiens) (O00292 whole entry, looked up): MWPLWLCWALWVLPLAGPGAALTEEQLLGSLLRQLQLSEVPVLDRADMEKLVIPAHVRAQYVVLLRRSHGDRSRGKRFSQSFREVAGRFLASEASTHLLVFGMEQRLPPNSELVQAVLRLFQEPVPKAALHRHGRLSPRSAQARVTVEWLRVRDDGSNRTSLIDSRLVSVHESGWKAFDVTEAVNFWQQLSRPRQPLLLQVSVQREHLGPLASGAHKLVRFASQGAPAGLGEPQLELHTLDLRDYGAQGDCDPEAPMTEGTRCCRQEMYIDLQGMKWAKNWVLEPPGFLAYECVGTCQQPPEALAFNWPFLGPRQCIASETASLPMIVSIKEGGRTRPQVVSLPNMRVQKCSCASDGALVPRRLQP
Sequence of Torsin-1A-interacting protein 1 (Homo sapiens) (Q5JTV8 whole entry, looked up): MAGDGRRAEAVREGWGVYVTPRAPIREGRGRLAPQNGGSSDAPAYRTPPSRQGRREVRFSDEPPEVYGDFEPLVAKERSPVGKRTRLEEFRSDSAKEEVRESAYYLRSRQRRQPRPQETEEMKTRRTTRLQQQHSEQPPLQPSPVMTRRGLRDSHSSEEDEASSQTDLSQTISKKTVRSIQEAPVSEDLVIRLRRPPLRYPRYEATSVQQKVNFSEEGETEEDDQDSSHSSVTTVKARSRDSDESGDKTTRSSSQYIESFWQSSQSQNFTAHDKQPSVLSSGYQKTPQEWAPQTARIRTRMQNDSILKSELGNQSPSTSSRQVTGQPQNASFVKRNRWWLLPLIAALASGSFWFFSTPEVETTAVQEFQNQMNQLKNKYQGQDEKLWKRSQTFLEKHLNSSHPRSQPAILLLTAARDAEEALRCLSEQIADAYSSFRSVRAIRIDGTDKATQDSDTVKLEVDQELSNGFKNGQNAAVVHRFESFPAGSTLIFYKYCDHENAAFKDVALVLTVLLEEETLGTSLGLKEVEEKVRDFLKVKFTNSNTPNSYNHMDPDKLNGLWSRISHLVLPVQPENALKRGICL

CCCCCC1=C2CNC(C)(C(=O)OC)C=C2C(C)C1=O (stereo not given)
composite z-score [1]: -0.696 | z-score [2]: -0.654 | composite z-score [3]: -0.37 | composite z-score [4]: 0.764 | composite z-score [5]: 0.897 | composite z-score [6]: -0.0519 | composite z-score [7]: 0.265 | composite z-score [8]: 1.17 | composite z-score [9]: 0.137 | composite z-score [10]: -0.0075

CCCNC(=O)[C@@]1(C)c2ccccc2C(=O)N(c2ccc(C)cn2)[C@H]1c1ccc(CO)cc1
composite z-score [1]: -0.846 | z-score [2]: 0.155 | composite z-score [3]: 0.384 | composite z-score [4]: -0.474 | composite z-score [5]: -0.524 | composite z-score [6]: -0.124 | composite z-score [7]: -0.291 | composite z-score [8]: 0.0373 | composite z-score [9]: 0.311 | composite z-score [10]: -0.163

C=CCC(OC(C)=O)[C@@H]1[C@@H](N(Cc2ccc(-c3ccccc3)cc2)C(=O)c2ccc(-c3ccccc3)cc2)c2cc(OCCCO)ccc2N1C(=O)c1ccc2ccccc2c1 (stereo not given in full)
composite z-score [1]: 0.508 | z-score [2]: -0.415 | composite z-score [3]: -0.0379 | composite z-score [4]: 0.493 | composite z-score [5]: 0.839 | composite z-score [6]: -0.11 | composite z-score [7]: 0.0141 | composite z-score [8]: -0.284 | composite z-score [9]: 0.0403 | composite z-score [10]: -0.116

C=CC[C@@]1(C(=O)NCCCOC)N=C(c2ccc(OCCCO)cc2)O[C@@H]1c1ccccc1N=[N+]=[N-]
composite z-score [1]: 1.44 | z-score [2]: -1.09 | composite z-score [3]: -0.553 | composite z-score [4]: 0.968 | composite z-score [5]: -0.105 | composite z-score [6]: -0.0519 | composite z-score [7]: 0.0639 | composite z-score [8]: 0.291 | composite z-score [9]: 0.905 | composite z-score [10]: 0.767

OCCCC1=CC(c2ccc(CN3CCCC3)cc2)N(Cc2cc3c(cc2Br)OCO3)CC1 (stereo not given)
composite z-score [1]: -0.377 | z-score [2]: -3.23 | composite z-score [3]: 0.477 | composite z-score [4]: -0.464 | composite z-score [5]: -0.811 | composite z-score [6]: -0.0735 | composite z-score [7]: 0.0611 | composite z-score [8]: 0.162 | composite z-score [9]: 1.17 | composite z-score [10]: 0.396

COCCOC(=O)N1C(=O)[C@@]2(c3cc(C#CC4(O)CCCCCC4)ccc31)[C@H](c1ccc(O)cc1)N1[C@H](c3ccccc3)[C@H](c3ccccc3)OC(=O)[C@H]1[C@@H]2C(=O)N1CCN(c2ncccn2)CC1
composite z-score [1]: 1.35 | z-score [2]: -1.58 | composite z-score [3]: 0.45 | composite z-score [4]: 1.83 | composite z-score [5]: 0.18 | composite z-score [6]: 0.0375 | composite z-score [7]: 0.679 | composite z-score [8]: -0.679 | composite z-score [9]: 1.21 | composite z-score [10]: 0.383

COC(=O)[C@@]1(Cc2ccc(OC)cc2)[C@H]2c3cc(C(=O)N4CCCC4)n(CCO)c3C[C@H]2CN1C(=O)c1ccccc1
composite z-score [1]: 1.1 | z-score [2]: -0.474 | composite z-score [3]: -0.352 | composite z-score [4]: 0.841 | composite z-score [5]: 0.173 | composite z-score [6]: 0.433 | composite z-score [7]: 0.305 | composite z-score [8]: 1.85 | composite z-score [9]: 1.47 | composite z-score [10]: 0.365

NC(=O)NCC#Cc1ccc2c(c1)[C@]1(C(=O)N2)[C@H](c2ccccc2OCCO)N2[C@H](c3ccccc3)[C@H](c3ccccc3)OC(=O)[C@H]2[C@@H]1C(=O)NC[C@H](O)c1ccccc1
composite z-score [1]: 1.36 | z-score [2]: -0.651 | composite z-score [3]: -0.568 | composite z-score [4]: -0.157 | composite z-score [5]: 0.501 | composite z-score [6]: -0.0981 | composite z-score [7]: 0.0141 | composite z-score [8]: -0.213 | composite z-score [9]: 0.395 | composite z-score [10]: 1.1

O=C(NCCN1CCOCC1)[C@@H]1c2ccccc2C(=O)N(Cc2ccccc2Cl)[C@H]1c1ccc(CO)cc1
composite z-score [1]: -0.388 | z-score [2]: -0.786 | composite z-score [3]: -0.341 | composite z-score [4]: -0.635 | composite z-score [5]: -0.725 | composite z-score [6]: 0.0491 | composite z-score [7]: -0.471 | composite z-score [8]: 0.414 | composite z-score [9]: -0.815 | composite z-score [10]: 0.27

Cc1ccc(N2C(=O)c3ccccc3[C@@H](C(=O)NCCCN(C)C)[C@@H]2c2ccc(CO)cc2)nc1
composite z-score [1]: -0.48 | z-score [2]: 0.234 | composite z-score [3]: -0.14 | composite z-score [4]: -0.571 | composite z-score [5]: -0.382 | composite z-score [6]: -0.22 | composite z-score [7]: -0.452 | composite z-score [8]: -0.577 | composite z-score [9]: 1.29 | composite z-score [10]: 0.14

COc1ccc(C#Cc2ccc3c(c2)[C@]2(C(=O)N3)[C@H](C(=O)O)[C@H]3C(=O)O[C@H](c4ccccc4)[C@H](c4ccccc4)N3[C@@H]2c2ccc(O)cc2)cc1
composite z-score [1]: 0.78 | z-score [2]: -1.43 | composite z-score [3]: -0.67 | composite z-score [4]: 0.695 | composite z-score [5]: 1.2 | composite z-score [6]: -0.124 | composite z-score [7]: 0.214 | composite z-score [8]: -0.0446 | composite z-score [9]: 0.286 | composite z-score [10]: -0.204

COc1ccc([Si](C)(C)[C@@H]2[C@@H](CCO)O[C@]3(C(=O)N(Cc4ccccc4)c4ccc(NC(=O)[C@H](C)O)cc43)[C@H]2C)cc1
composite z-score [1]: 1.35 | z-score [2]: -5.08 | composite z-score [3]: 0.387 | composite z-score [4]: 1.46 | composite z-score [5]: -0.153 | composite z-score [6]: 0.0559 | composite z-score [7]: -0.0738 | composite z-score [8]: -0.0428 | composite z-score [9]: 1.5 | composite z-score [10]: 0.484

C=CCN1C(=O)[C@]2(CCS(=O)(=O)c3ccccc3)N=C(c3ccc(OCCCO)cc3)O[C@@H]2c2ccccc21
composite z-score [1]: 1.29 | z-score [2]: -2.68 | composite z-score [3]: 0.59 | composite z-score [4]: 2.17 | composite z-score [5]: -0.493 | composite z-score [6]: -0.0268 | composite z-score [7]: 0.365 | composite z-score [8]: 0.033 | composite z-score [9]: 1.68 | composite z-score [10]: 1.2

COCCOC(=O)N1C(=O)[C@@]2(c3cc(C#CCCO)ccc31)[C@H](C(=O)Nc1nc3ccccc3s1)[C@H]1C(=O)O[C@H](c3ccccc3)[C@H](c3ccccc3)N1[C@@H]2c1ccc(O)cc1
composite z-score [1]: 1.16 | z-score [2]: -1.65 | composite z-score [3]: 1.09 | composite z-score [4]: 0.999 | composite z-score [5]: -0.237 | composite z-score [6]: -0.0445 | composite z-score [7]: 0.191 | composite z-score [8]: 0.566 | composite z-score [9]: 0.549 | composite z-score [10]: 1.6

COC(=O)[C@@]1(Cc2ccccc2)[C@H]2c3cc(C(=O)N(C)C)n(Cc4ccc(C)o4)c3C[C@H]2CN1C(=O)c1ccccc1
composite z-score [1]: 0.946 | z-score [2]: -2.49 | composite z-score [3]: 0.0319 | composite z-score [4]: 1.69 | composite z-score [5]: 1.26 | composite z-score [6]: 0.69 | composite z-score [7]: 1.95 | composite z-score [8]: 0.728 | composite z-score [9]: 1.29 | composite z-score [10]: 0.76

C=CC[C@@H](OC(=O)Nc1ccc(SC)cc1)c1ccc(O)c(F)c1
composite z-score [1]: -0.148 | z-score [2]: 0.56 | composite z-score [3]: -0.28 | composite z-score [4]: -0.818 | composite z-score [5]: -0.776 | composite z-score [6]: -0.0991 | composite z-score [7]: 0.42 | composite z-score [8]: -0.036 | composite z-score [9]: 0.958 | composite z-score [10]: 0.26
